HPGD block = inhibitors of human 15-hydroxyprostaglandin dehydrogenase (HPGD); AID 894; 4.3% of 150,000 active; P15428; purified HPGD, NADH fluorescence kinetic, PGE2 substrate; Potency, µM, inactives show at the top dose activity change, negative = inhibition, actives largely listed as inhibitors; active = well fitted inhibition curve with a large enough effect, not every such curve was filed as active; inconclusive = small, poorly fitted or top-dose-only effect, or another doubt; inactive = no such curve, though single readings can be large or run the other way
Target sequence (P15428 whole entry, looked up): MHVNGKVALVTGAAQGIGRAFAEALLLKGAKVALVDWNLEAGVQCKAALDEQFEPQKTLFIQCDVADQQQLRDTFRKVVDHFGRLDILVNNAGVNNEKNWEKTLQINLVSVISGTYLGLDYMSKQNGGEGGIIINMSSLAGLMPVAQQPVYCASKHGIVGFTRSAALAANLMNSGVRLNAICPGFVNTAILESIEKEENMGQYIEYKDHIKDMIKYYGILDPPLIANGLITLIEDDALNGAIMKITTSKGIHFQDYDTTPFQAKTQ
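NADH formation kinetics: reaction with 30 uM PGE2 and 1 mM NAD+ (final), 20 nM enzyme, Tris-HCl pH 8 with Tween 20, after 15 min compound preincubation at room temperature. Fluorescence change, last versus first of five reads.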
JMJD2E inh = blocks human JMJD2E demethylase activity; B2RXH2; JMJD2E catalytic domain, FDH-coupled NADH fluorescence (FDH is formaldehyde dehydrogenase); Potency, µM (doses to about 57.1 µM), for the others: top-dose activity change, negative = inhibition, actives largely listed as inhibitors; 1.6% of 230,000 active; AID 2147; active = well fitted inhibition curve with a large enough effect, not every such curve was filed as active; inconclusive = small, poorly fitted or top-dose-only effect, or another doubt; inactive = no such curve, though single readings can be large or run the other way;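 also: 0% = wells with enzyme and -100% = buffer wells without enzyme; nearly all actives have a fitted effect of over 50% in size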
Target sequence (B2RXH2 1-337 limits assumed): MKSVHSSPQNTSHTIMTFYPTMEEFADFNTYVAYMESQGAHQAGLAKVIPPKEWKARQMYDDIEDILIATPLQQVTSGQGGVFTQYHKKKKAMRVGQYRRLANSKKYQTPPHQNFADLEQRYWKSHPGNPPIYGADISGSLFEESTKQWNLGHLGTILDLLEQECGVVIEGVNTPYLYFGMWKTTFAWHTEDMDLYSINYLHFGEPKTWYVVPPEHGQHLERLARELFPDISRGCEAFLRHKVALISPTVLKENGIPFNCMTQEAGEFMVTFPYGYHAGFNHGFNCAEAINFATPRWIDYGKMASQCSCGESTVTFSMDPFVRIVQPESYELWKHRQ
Tau fluor counter = counter-screen for tau fibril formation inhibitors. 0.93% of 280,000 active. tau K18 P301L Alexa594 fluorescence, heparin fibrillization. AID 1463. Potency, µM (series often up to 57.7 µM), inactives show at the top dose activity change, negative = decrease; also: nearly all actives have a fitted effect of over 55% in size
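Human tau K18 P301L (15 uM unlabeled, 0.24 uM Alexa 594-labeled) in 100 mM sodium acetate pH 7 with 20 uM heparin, 6 hr at 37 C. ThT 30 uM added, 1 hr ambient; Alexa 594 FP and total fluorescence read at 555/632 nm.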
Tau fibril FP = inhibitors of human tau fibril formation. 0.39% of 280,000 active. Potency, µM (titrated, usually from 57.7 µM), for inactives: at the top dose activity, negative = inhibition, usual class: inhibitors. K18 P301L tau heparin fibrillization, Alexa594 FP, 6 h. AID 1468. P10636; also: nearly all actives have a fitted effect of over 55% in size
Target sequence (P10636 561-689 P618L limits assumed): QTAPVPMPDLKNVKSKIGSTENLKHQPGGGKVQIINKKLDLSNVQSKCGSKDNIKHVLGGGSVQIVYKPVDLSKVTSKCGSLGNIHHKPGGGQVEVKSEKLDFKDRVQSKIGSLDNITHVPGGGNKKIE
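Recombinant K18 P301L […], labeled with Alexa 594 at 0.24 uM over 15 uM unlabeled; heparin inducer 20 uM final; 37 C, 6 hr; FP endpoint.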
ALDH1A1 inh = blocks purified human ALDH1A1 activity. Purified ALDH1A1, NADH fluorescence, propionaldehyde substrate. Potency, µM (series often up to 75.3 µM), without a hit: at the highest dose activity, negative = inhibition, hits mostly inhibitors. P00352. AID 1030. 7.3% of 220,000 active; active = well fitted inhibition curve with a large enough effect, not every such curve was filed as active; inconclusive = small, poorly fitted or top-dose-only effect, or another doubt; inactive = no such curve, though single readings can be large or run the other way;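 also: plate controls were no enzyme wells and a reference inhibitor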
Tau ThT inhib = blocks human tau fibril formation measured by thioflavin T; P10636; recombinant tau K18 P301L (four-repeat tau fragment), heparin-induced fibrillization, ThT fluorescence; Potency, µM (series often up to 57.4 µM), without a hit: at the highest dose activity, negative = inhibition, hits mostly inhibitors; 2.1% of 270,000 active; also: nearly all actives have a fitted effect of over 55% in size
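In this qHTS, human K18 P301L tau is incubated with compound and heparin for 6 hr at 37 C, and Thioflavin T fluorescence then reports fibril load.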
Active calls of the source: *; ? = inconclusive; / = no result given; [ ] = dose if it differs, or a comment. The list is not random: actives were taken first. Their share in the collection is about 9.9%. Unless noted, calls follow the shape of the dose curve; as a rule, active = well fitted curve in the direction sought with a large enough effect; inconclusive = small, poorly fitted or top-dose-only effect, or another doubt; inactive = no such curve, though single readings can be large; an effect the other way counts as inactive or inconclusive. Unless noted, % is scaled to controls: 0 for no effect and ±100 for the full control effect; potency is read from the fitted curve at half-maximal effect.

SMILES	HPGD block	JMJD2E inh	Tau fluor counter	Tau fibril FP	ALDH1A1 inh	Tau ThT inhib
O=C(c1ccc(F)cc1)c1ccc(N2CCCC2)cc1	28.2µM*	?	-8.5%	7.6%	20µM*	?
CC1=NN(C(=O)c2ccc(Cn3cc([N+](=O)[O-])cn3)cc2)C(O)(C(F)(F)F)C1 (stereo not given)	-10.3%	-11.5%	-5.7%	3.6%	4.2%	0.1%
CCc1cc(C(=O)N=Nc2c(O)[nH]c3ccc([N+](=O)[O-])cc23)c2ccccc2n1	-15.2%	-7.7%	?	20.4%	-6.6%	15.8µM*
O=C(NCCc1ccccc1)c1ccc(Cn2c(SCc3ccccc3F)nc3cccnc32)cc1	/	/	-19.6%	3.8%	/	-4.7%
CCn1cc2nc(SCc3ccc(F)cc3)n(CCc3ccccc3)c(=O)c2n1	/	/	-20.7%	-13.1%	/	-14.5%
O=C1CC(N2CCN(Cc3ccccc3)CC2)C(=O)N1c1ccc2c(c1)OCCO2 (stereo not given)	-5.0%	2.4%	-5.8%	-0.1%	7.08µM*	-12.3%
CCc1ccc(C2C(C#N)=C(N)SC(N)=C2C#N)cc1	35.5µM*	?	-26.3%	-4.5%	11.2µM*	?
CCOc1ccc(N2C(=O)CN(C)C2=S)cc1	-11.3%	8.1%	0.2%	-3.2%	4.5%	0.7%
Cc1c(C)[n+](=O)c(-c2ccco2)c(C)n1[O-]	-14.9%	-16.2%	0.3%	-2.1%	25.1µM*	-2.1%
COc1ccc(CNC(=O)CC(C)n2nc(C)cc2C)cc1 (stereo not given)	/	/	4.3%	-0.5%	/	3.4%
CCCCCS(=O)(=O)CCCCCCCCCCn1c(-c2ccc(O)cc2)c(C)c2cc(O)ccc21	?	?	7.94µM*[quencher]	?	?	?
CN(C)c1ccc(NC(=O)CSc2nc(N)c(C(=O)Nc3ccc(N(C)C)cc3)s2)cc1	-9.2%	-4.5%	12.6µM*[quencher]	13.0%	25.1µM*	2.51µM*
Cc1c(CCC(=O)NCc2cccc(Cl)c2)c(=O)oc2c(C)c(O)ccc12	/	/	0.0%	-15.3%	/	3.6%
COc1ccc(/C=N/N2C(=O)C3C4C=CC(CC4)C3C2=O)c(OC)c1 (stereo not given)	/	1.2%	-8.7%	-1.7%	2.24µM*	-8.9%
COc1ccc2c(c1)n([O-])c1c([n+]2=O)CCC1	/	?	-11.8%	9.0%	/	-16.4%
COC(=O)[C@@]1(Cc2ccccc2)C=C[C@@H](C)N1C(=O)c1ccccc1	-24.3%	5.9%	-4.2%	-5.6%	39.8µM*	-12.7%
COc1ccc(C(=O)/C(=C\c2ccco2)N2C=CC=CC2=C(C#N)C#N)cc1	?	?	?	?	?	12.6µM*
Cc1occc1C(=O)Nc1cccc([N+](=O)[O-])c1	-6.3%	5.9%	-6.4%	7.6%	1.3%	-4.3%
COC(=O)c1cc(NC(=S)Nc2cc(Cl)cc(Cl)c2)cc(C(=O)OC)c1	?	6.1%	?	31.6µM*	?	-5.4%
O=C(Nc1ccc(Cl)cc1C(=O)Nc1ccccn1)c1ccco1	?	?	-14.5%	0.7%	-6.3%	-16.9%
CCc1cc(C(=O)N=Nc2c(O)[nH]c3c(Br)cc(Br)cc23)c2ccccc2n1	-6.1%	-4.3%	?	-1.3%	-5.2%	7.08µM*
CO/N=C/c1ccc(Sc2ccccc2N)c([N+](=O)[O-])c1	-7.2%	4.0%	28.2µM*[quencher]	4.6%	6.5%	?
CN(C)c1ccc(/C=N/NC(=O)COc2ccccc2)cc1	/	?	-16.6%	-0.6%	?	?
CCCOc1ccc(NC(=O)CC2C(=O)N(c3ccccc3)C(=O)N2Cc2ccc(F)cc2)cc1 (stereo not given)	/	/	-14.5%	?	/	?
O=S(=O)(NCc1ccco1)c1ccc(S(=O)(=O)N2CCCC2)cc1	/	3.5%	8.9%	6.6%	8.91µM*	5.6%
SMILES	HPGD block	JMJD2E inh	Tau fluor counter	Tau fibril FP	ALDH1A1 inh	Tau ThT inhib
O=C(Nc1ccc([N+](=O)[O-])c(NC(=O)C2CCCO2)c1)C1CCCO1 (stereo not given)	-10.4%	-29.4%	-10.9%	-3.4%	?	?
CC(=O)NC(Cc1ccc(F)cc1)C(=O)NC1CCN(c2nnnn2-c2ccccc2)CC1 (stereo not given)	-13.1%	1.1%	15.1%	-2.3%	1µM*	5.9%
O=c1cc(CSc2nc3ccccc3[nH]2)c2ccccc2[nH]1	7.94µM*	3.0%	-12.9%	-9.3%	-4.6%	-9.6%
CCc1ccc(CNC(=O)C2CCN(C(=O)c3ccc(-n4c(C)cc5ccccc54)s3)CC2)cc1	/	/	-6.1%	5.5%	/	-8.3%
COCCCn1c(N)c(-c2nc3ccccc3n2C)c2nc3ccccc3nc21	?	-20.1%	15.8µM*[quencher]	?	12.0%	17.8µM*
S=c1[nH]nc(-c2ccco2)n1/N=C/C(Cl)=C/c1ccccc1	/	-10.3%	?	?	-4.9%	14.1µM*
O=C(Nc1cccnc1)c1cc(-c2cc(Cl)ccc2O)n[nH]1	/	5.3%	-20.2%	1.0%	/	/
O=C(CCCSc1ccccc1)Nc1nc(-c2ccco2)c(-c2ccco2)s1	?	?	?	1.1%	?	?
CCOc1ccc2nc(C)cc(Nc3cccc([N+](=O)[O-])c3)c2c1	-21.1%	-10.5%	-10.7%	1.9%	9.3%	-3.2%
CCN(CC)S(=O)(=O)c1ccc(C)c(NC(=O)COC(=O)c2ccc(C)c(S(=O)(=O)N3CCOCC3)c2)c1	-4.5%	3.6%	-25.2%	0.5%	-14.1%	-7.4%
CCOC(=O)c1ccc(N2C(=O)Cc3cc(OCC)c(OCC)cc3C2c2ccccc2)cc1 (stereo not given)	/	/	-7.0%	-4.0%	/	?
CCOC(=O)c1c(NC(=O)COC(=O)Cn2cnc3ccccc32)sc2c1CCC(C)C2 (stereo not given)	-25.2%	-24.5%	-15.9%	4.4%	7.94µM*	-14.4%
COc1ccccc1CN(C)C(C)C(=O)Nc1cccc(C(C)=O)c1 (stereo not given)	/	-4.1%	11.0%	1.8%	-9.1%	8.7%
O=C(c1ccc2ccccc2c1)N1CCN(c2ccc(C(F)(F)F)cn2)CC1	-21.0%	-14.0%	-7.3%	0.2%	15.8µM*	-14.6%
COc1ccccc1-n1cnnc1SCC(=O)c1cc(C)n(Cc2cccs2)c1C	-18.5%	-21.9%	-13.8%	5.6%	1.26µM*	?
Cc1ccc(C2(C)NC(=O)N(CC(=O)c3ccc(Cl)s3)C2=O)cc1 (stereo not given)	-11.4%	6.1%	-24.7%	1.1%	-9.5%	?
Cc1ccc(-n2nc3c(=O)n(CC(=O)NC(C)C)nc(C)c3c2C)cc1	/	/	6.1%	1.4%	/	12.8%
C=CCn1c(SCC(N)=O)nc2scc(-c3ccc(C)o3)c2c1=O	/	-12.3%	-15.1%	-0.4%	10µM*	?

From PubChem
